# Compound activity (PubChem BioAssay)
# Pol kappa inh-1: qHTS for Inhibitors of Polymerase Kappa. purified Pol kappa, fluorescent DNA synthesis assay, 10 min. Potency, µM (top dose mostly 107 µM), inactives show at the highest dose activity, negative = inhibition, most hits filed as inhibitors. AID 588579, 2011. actives 0.53% (n = 400,000); further: on the % scale 0 is the no-effect control and ±100 the full control effect
#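 Activity was followed as the change in fluorescence between reads at 0 and 10 min after starting the reaction with 50 nM substrate. Beforehand, 10 nM polymerase had been preincubated with compound for 15 min at room temperature.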
# WRN inhibitor: qHTS for Inhibitors of WRN Helicase | Potency, µM (titrated, usually from 114 µM), inactives show top-dose activity change, negative = inhibition, hits mostly inhibitors | Bifunctional 3'-5' exonuclease/ATP-dependent helicase WRN (Homo sapiens), Q14191 | actives 0.46% (n = 360,000) | AID 651768, 2012 | WRN helicase unwinding, fluorescent forked duplex, kinetic; further: on the % scale 0 is the no-effect control and ±100 the full control effect; nearly all actives have a fitted effect of over 55% in size
#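 Fluorescence dequenching readout, ex 525 nm/em 598 nm, kinetic mode: forked duplex DNA (100 nM final) with adjacent fluorophore and quencher unwound by WRN (20 nM final) with 2 mM ATP. Compound preincubation 15 min, room temperature.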
# Pol eta inh-1: qHTS for Inhibitors of Polymerase Eta; DNA polymerase eta (Homo sapiens), Q9Y253; recombinant Pol eta, fluorescent DNA replication assay; Potency, µM (doses to about 114 µM), inactives show at the highest dose activity change, negative = inhibition, hits mostly inhibitors; actives 1.2% (n = 390,000); AID 588591, 2011; further: on the % scale 0 is the no-effect control and ±100 the full control effect
#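 Pol eta (10 nM) was preincubated with compounds for 15 min at room temperature, after which fluorescent replication substrate (50 nM final) was added to start the reaction. Fluorescence was read kinetically at 0 and 10 min.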
# FEN1 inhibitor: qHTS Assay for the Inhibitors of Human Flap endonuclease 1 (FEN1); AID 588795, 2011; Potency, µM (titrated, usually from 114 µM), without a hit: at the top dose activity change, negative = inhibition, hits mostly inhibitors; P39748; Recombinant FEN1 flap cleavage, fluorescence, 15 min; actives 0.35% (n = 390,000); further: on the % scale 0 is the no-effect control and ±100 the full control effect; nearly all actives have a fitted effect of over 65% in size
#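 FEN1 at 10 nM, compound pretreatment for 15 min (room temperature), 50 nM final substrate to initiate; endpoint reads at 0 and 15 min; DMSO-only plates used as vehicle background.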
# Pol iota inh: qHTS for Inhibitors of Polymerase Iota | DNA polymerase iota (Homo sapiens), Q9UNA4 | Pol iota fluorescent replication assay, 10 min | Potency, µM (titrated, usually from 115 µM), for the others: at the top dose activity, negative = inhibition, most hits filed as inhibitors | actives 1% (n = 390,000) | AID 588590, 2011
#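 Fluorescent replication assay read twice, at 0 min and 10 min after adding 50 nM (final) substrate. Enzyme (10 nM) and compounds were first incubated 15 min at room temperature; enzyme-free buffer wells were negative controls.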
# Pol beta inh: qHTS Assay for Inhibitors of DNA Polymerase Beta. actives 1.3% (n = 340,000). Pol beta primer extension/strand displacement, fluorescence kinetic. Potency, µM (highest dose often 114 µM), without a hit: top-dose activity change, negative = inhibition, most hits filed as inhibitors; further: on the % scale 0 is the no-effect control and ±100 the full control effect
#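 Reaction started by 50 nM substrate onto compound-treated Pol beta (10 nM, 15 min preincubation, room temperature); plates read at 0 min and 10 min. Normalized concentration-effect data fitted by four-parameter Hill equation.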
# Pol iota confirm: qHTS for Inhibitors of Polymerase Iota: Confirmatory Assay for Cherry-picked Compounds; AID 720496, 2013; Pol iota primer extension, TAMRA/BHQ fluorescence; Potency, µM, hits mostly inhibitors; actives 77% (n = 1,500); shares compounds with Pol kappa inh-1
# Pol kappa inh-2: qHTS for Inhibitors of Polymerase Kappa: Confirmatory Assay for Cherry-picked Compounds; shares compounds with Pol eta inh-1; Potency, µM, actives largely listed as inhibitors; purified Pol-kappa, fluorescent strand-displacement substrate; actives 76% (n = 920)
# Pol eta inh-2: qHTS for Inhibitors of Polymerase Eta: Confirmatory Assay for Cherry-picked Compounds; actives 64% (n = 2,600); shares compounds with Pol eta inh-1; Potency, µM, actives largely listed as inhibitors; Pol eta primer extension, TAMRA/BHQ fluorescence, 10 min
# * hit, by the source's call; ? = inconclusive; / = not tested or not shown; [ ] = another dose, or the depositor's remark. The list is not random: actives were taken first. Their share in the collection is about 2.4%. The call rests on the fitted dose curve; in most records, active means well fitted curve in the direction sought with a large enough effect; inconclusive means small, poorly fitted or top-dose-only effect, or another doubt; inactive means no such curve, though single readings can be large; an effect the other way counts as inactive or inconclusive. Potency means the concentration at half of the fitted maximal effect.
SMILES,Pol kappa inh-1,WRN inhibitor,Pol eta inh-1,FEN1 inhibitor,Pol iota inh,Pol beta inh,Pol iota confirm,Pol eta inh-2,others
COc1ccc(CCNC(=O)c2cc(-c3ccco3)nc3ccccc23)cc1,79µM*,?,8.9µM*,-15%,22µM*,/,34*,67*,
COc1ccccc1C(CCN(Cc1cccs1)C(C)=O)c1ccco1 (stereo unspecified),-36%,?,25µM*,6%,22µM*,28µM*,?,76*,
CN1CC2(Cc3cc([N+](=O)[O-])ccc31)C(=O)OC(C)(C)OC2=O,-5%,/,/,-5%,10%,/,/,/,
Oc1cc2c(cc1O)[C@H]1c3ccc(O)c(O)c3OC[C@@]1(O)C2,22µM*,45µM*,14µM*,35µM*,7.9µM*,/,38*,27*,Pol kappa inh-2=24*
COc1cc(/C=C\c2ccc(OC)cc2OC)cc(OC)c1,-13%[19.4 µM],/,/,/,/,/,/,/,
COc1ccc(C(=O)Nc2ccc3nc(SCC(=O)N(C)c4ccccc4)sc3c2)cc1,2%,/,-15%,34%,-2%,8%,/,/,
O=S(=O)(c1ccc2ccccc2c1)N1CCN(c2nc(-c3ccccc3)nc3ccccc23)CC1,-20%,/,/,-8%,11%,/,/,/,
COc1cc(/C=N\NC(=O)c2ccc(-c3ccccc3)cc2)ccc1OCC(N)=O,-3%,1%,-11%,5%,2%,-11%,/,/,
O=C(O)COc1ccc2c(c1)O/C(=C\c1cccs1)C2=O,-4%,-25%,?,8%,48%,1%,/,/,
O=C(Cc1ccccc1)NO,-2%[60.1 µM],/,/,4%,8%,/,/,/,
CCCCSc1nc(O)c(C2OC(=O)c3c2ccc(OC)c3OC)c(=O)n1C (stereo unspecified),3%,-21%,-2%,11%,?,40%,/,/,
COc1ccc(C)cc1NC(C)C(=O)c1c[nH]c2ccccc12 (stereo unspecified),-9%,/,/,-18%,-5%,/,/,/,
COC1=CC(=O)c2c(ccc3ncnc(N)c23)C1=O,-6%,-34%,4.5µM*,?,4µM*,/,4.2*,8.5*,
COc1ccc(N2Cc3cccc(C(=O)Nc4ccc(C(C)C)cc4)c3C2=O)cc1,?,/,/,9%,56µM*,11µM*,?,?,Pol kappa inh-2=30*
CNc1ccc(-c2nc3ccccc3s2)cc1,-20%[60.1 µM],/,/,/,/,/,/,/,
CCc1ccc(C(=O)c2cn(CC(=O)Nc3ccc(OC)cc3)c3cc4c(cc3c2=O)OCO4)cc1,-1%,/,-7%,-7%,27%,?,/,/,
COc1cc(/C=N/NC(=O)c2ccccc2O)ccc1OCC(=O)Nc1ccccc1,50µM*,?,50µM*,?,28µM*,6.3µM*,42*,?,Pol kappa inh-2=17*
COC1=C(Br)C(=O)c2nc(C)ccc2C1=O,/,50µM*,14µM*,/,/,/,27*,30*,Pol kappa inh-2=19*
COc1cc(C(c2c(C(=O)O)[nH]c3ccccc23)c2c(C(=O)O)[nH]c3ccccc23)ccc1OCc1ccccc1,?,-16%[11.6 µM],50µM*,-6%,-27%,45µM*,?,?,
c1cc2c(cc1Cc1cncc(Cc3ccc4c(c3)OCO4)c1)OCO2,-3%,/,/,-11%,34%,/,/,/,
O=C1CCCC2=C1C(c1ccc(O)c(O)c1)c1c(ccc3ncccc13)N2 (stereo unspecified),?,-18%[11.6 µM],25µM*,?,?,6.3µM*,67*,?,
CC(=O)c1ccc(N2CCN(C(=O)c3cc4c(s3)-c3ccccc3OC4)CC2)cc1,0%,/,-12%,5%,13%,4%,/,/,
COc1ccc(NC(=O)C(=O)NCC(c2cccnc2)N2CCc3ccccc3C2)cc1 (stereo unspecified),-5%,/,-16%,-20%,6%,-3%,/,/,
COc1ccc(N2Cc3cccc(C(=O)N4CCN(C(=O)c5ccco5)CC4)c3C2=O)cc1,?,50µM*,5.6µM*,-13%,?,10µM*,38*,60*,Pol kappa inh-2=42*
O=C(O)c1[nH]c2ccccc2c1C(c1cc(Br)ccc1O)c1c(C(=O)O)[nH]c2ccccc12,?,3%[11.6 µM],50µM*,?,?,79µM*,?,?,
SMILES,Pol kappa inh-1,WRN inhibitor,Pol eta inh-1,FEN1 inhibitor,Pol iota inh,Pol beta inh,Pol iota confirm,Pol eta inh-2,others
COc1ccccc1CCNC(=O)c1cc(-c2ccncc2)nc2ccc(Br)cc12,-26%,-2%[11.6 µM],45µM*,-20%,42%,-14%,?,/,
Cc1ccc(OCC(=O)N(Cc2ccc(N(C)C)cc2)CC2CCCO2)cc1C (stereo unspecified),-9%,/,-26%,7%,13%,-7%,/,/,
CC(=O)c1ccc(S(=O)(=O)N2Cc3ccccc3CC2C(=O)O)cc1 (stereo unspecified),50µM*,?,5µM*,9%,?,13µM*,27*,15*,
CCC(=O)Nc1ccc2nc3c(=O)[nH]c(=S)[nH]c3nc2c1,45µM*,?,18µM*,50µM*,?,40µM*,27*,30*,Pol kappa inh-2=17*
Cc1ccc(-c2nc3ccccc3o2)cc1NC(=O)C(C)Oc1ccccc1 (stereo unspecified),-3%,/,/,2%,-7%,/,/,/,
COc1ccc(-c2cc(C(F)(F)F)c3c(n2)sc2c(O)cc(=O)[nH]c23)c(OC)c1,20µM*,?,13µM*,?,?,56µM*,67*,67*,
